Reference: the supplement of paper PMC13380429

Assays:
[1] = system: Vero E6 infected with SARS-CoV-2; assay: morphology score (similarity to uninfected cells); higher = more like uninfected cells; details: 24 h
[2] = system: Vero E6 infected with SARS-CoV-2; assay: SARS-CoV-2 infection rate relative to infected DMSO; higher = more infection, active = 60 or less; details: 24 h

SMILES: O=C1Nc2ccccc2/C1=C1/Nc2ccccc2C1=O [indirubin] (10 µM)
- morphology score [1]: 0.173
- SARS-CoV-2 infection rate [2]: 99% (inactive)

SMILES: COc1ccccc1CN[C@H]1CCCN[C@H]1c1ccccc1 (10 µM)
- morphology score [1]: 0.24
- SARS-CoV-2 infection rate [2]: 86% (inactive)

SMILES: CC/C(=C(/CC)c1ccc(OP(=O)(O)O)cc1)c1ccc(OP(=O)(O)O)cc1 [fosfestrol] (10 µM)
- morphology score [1]: 0.11
- SARS-CoV-2 infection rate [2]: 96% (inactive)

SMILES: C[C@H](N)C(=O)O [L-alanine] (10 µM)
- morphology score [1]: -0.118
- SARS-CoV-2 infection rate [2]: 111% (inactive)

SMILES: CN1CCc2c(c3ccccc3n2Cc2ccccc2)C1 [mebhydrolin] (10 µM)
- morphology score [1]: 0.242
- SARS-CoV-2 infection rate [2]: 104% (inactive)

SMILES: O=C1Nc2cc(Cl)c(Cl)cc2N2CCNC[C@H]12 (10 µM)
- morphology score [1]: 0.179
- SARS-CoV-2 infection rate [2]: 108% (inactive)

SMILES: OC[C@H]1O[C@@H](n2cnc3c(NC4CCCC4)nc(Cl)nc32)[C@H](O)[C@@H]1O [2-chloro-N6-cyclopentyladenosine] (10 µM)
- morphology score [1]: 0.106
- SARS-CoV-2 infection rate [2]: 95% (inactive)

SMILES: Cc1ccc(-c2ccc(F)cc2COc2ccc(CCC(=O)O)cc2)cc1 (10 µM)
- morphology score [1]: -0.174
- SARS-CoV-2 infection rate [2]: 100% (inactive)

SMILES: NS(=O)(=O)c1ccc(C(=O)O)cc1 [carzenide] (10 µM)
- morphology score [1]: 0.174
- SARS-CoV-2 infection rate [2]: 102% (inactive)

SMILES: NC(=O)[C@H]1CCS[C@@H]2C[C@]3(CCCN3C(=O)Cc3ccc(NC(=O)COc4ccc(Cl)cc4Cl)cc3)C(=O)N12 (10 µM)
- morphology score [1]: -0.263
- SARS-CoV-2 infection rate [2]: 111% (inactive)

SMILES: CC(=O)CC/C=C(\C)CC/C=C(\C)CC/C=C(\C)CCC=C(C)C [teprenone] (10 µM)
- morphology score [1]: 0.0677
- SARS-CoV-2 infection rate [2]: 101% (inactive)

SMILES: CC(C)(Cc1ccc2ccccc2c1)NC[C@@H](O)COc1cccc(Cl)c1C#N (10 µM)
- morphology score [1]: 0.703
- SARS-CoV-2 infection rate [2]: 9.5% (active)

SMILES: O=C(O)C1CN(Cc2ccc(-c3nc4cc(Cc5ccccc5F)ccc4s3)c(F)c2)C1 (10 µM)
- morphology score [1]: -0.0698
- SARS-CoV-2 infection rate [2]: 113% (inactive)

SMILES: CN1CCCCC1Cn1cc(C(=O)c2cc([N+](=O)[O-])ccc2I)c2ccccc21 (stereo not given) (10 µM)
- morphology score [1]: 0.612
- SARS-CoV-2 infection rate [2]: 72.5% (inactive)

SMILES: C[C@]12CC/C(=N\OCCN)C[C@@H]1C(=O)C[C@@H]1[C@@H]2CC[C@]2(C)C(=O)CC[C@@H]12 [istaroxime] (0.833333 µM)
- morphology score [1]: 0.151
- SARS-CoV-2 infection rate [2]: 102% (inactive)

SMILES: COc1ccc(C(=O)c2ccccc2)c(O)c1 [oxybenzone] (10 µM)
- morphology score [1]: 0.131
- SARS-CoV-2 infection rate [2]: 102% (inactive)

SMILES: CC(C)(C)C1CCc2c(sc(NC(=O)c3ccco3)c2C(=O)O)C1 (stereo not given) (0.833333 µM)
- morphology score [1]: 0.0992
- SARS-CoV-2 infection rate [2]: 106% (inactive)

SMILES: Nc1ncnc2c1c(COc1cccc(Cl)c1)nn2C1CCOCC1 (10 µM)
- morphology score [1]: 0.00558
- SARS-CoV-2 infection rate [2]: 104% (inactive)

SMILES: COc1ccc2nc(NC(=O)Nc3ccccc3)sc2c1 [frentizole] (10 µM)
- morphology score [1]: -0.0784
- SARS-CoV-2 infection rate [2]: 114% (inactive)

SMILES: CCCCC(=O)O[C@]1(C(=O)CO)[C@@H](C)C[C@H]2[C@@H]3CCC4=CC(=O)C=C[C@]4(C)[C@@]3(F)[C@@H](O)C[C@@]21C (10 µM)
- morphology score [1]: -0.0636
- SARS-CoV-2 infection rate [2]: 112% (inactive)

SMILES: CC[C@@H](CO)NC(=O)[C@@H]1C=C2c3cccc4c3c(cn4C)C[C@H]2N(C)C1 [methysergide] (10 µM)
- morphology score [1]: 0.0741
- SARS-CoV-2 infection rate [2]: 110% (inactive)

SMILES: CC[N+](CC)(CCNC(=O)C(=O)NCC[N+](CC)(CC)Cc1ccccc1Cl)Cc1ccccc1Cl [ambenonium] (10 µM)
- morphology score [1]: 0.131
- SARS-CoV-2 infection rate [2]: 106% (inactive)

SMILES: CC#CC(=O)N1CC[C@@H](n2c(=O)n(-c3ccc(Oc4ccccc4)cc3)c3c(N)ncnc32)C1 (0.833333 µM)
- morphology score [1]: -0.0591
- SARS-CoV-2 infection rate [2]: 90% (inactive)

SMILES: Cn1ncnc1COc1nn2c(-c3cc(F)ccc3F)nnc2cc1C(C)(C)C (10 µM)
- morphology score [1]: 0.166
- SARS-CoV-2 infection rate [2]: 96.5% (inactive)

SMILES: Cc1cccc(C(=O)NCN2CCN(c3ccccc3C#N)CC2)c1 (10 µM)
- morphology score [1]: 0.161
- SARS-CoV-2 infection rate [2]: 102% (inactive)

SMILES: COc1ccccc1N1CCN(CCCCN2C(=O)c3ccccc3C2=O)CC1 (10 µM)
- morphology score [1]: 0.185
- SARS-CoV-2 infection rate [2]: 99% (inactive)

SMILES: CCCn1c(=O)c2[nH]c(C3CCCC3)nc2n(CCC)c1=O (10 µM)
- morphology score [1]: 0.0194
- SARS-CoV-2 infection rate [2]: 105% (inactive)

SMILES: O=C(c1ccccc1)c1ccc2n1CCC2C(=O)O (stereo not given) [ketorolac] (10 µM)
- morphology score [1]: 0.000781
- SARS-CoV-2 infection rate [2]: 107% (inactive)

SMILES: Cn1c([N+](=O)[O-])cnc1COC(N)=O [ronidazole] (10 µM)
- morphology score [1]: -0.00677
- SARS-CoV-2 infection rate [2]: 114% (inactive)

SMILES: O=S(=O)(c1cccc2cnccc12)N1CCCNCC1 [fasudil] (10 µM)
- morphology score [1]: 0.474
- SARS-CoV-2 infection rate [2]: 100% (inactive)

SMILES: COC(=O)N1CC[C@@H]2[C@H]1CCC[C@@]2(O)C#Cc1cccc(C)c1 [mavoglurant] (10 µM)
- morphology score [1]: -0.125
- SARS-CoV-2 infection rate [2]: 112% (inactive)

SMILES: O=C(O)Cc1ccccc1Nc1c(Cl)cccc1Cl [diclofenac] (10 µM)
- morphology score [1]: -0.00811
- SARS-CoV-2 infection rate [2]: 106% (inactive)

SMILES: Fc1ccc(CNc2ncnc3ccc(F)cc23)cc1 [spautin-1] (10 µM)
- morphology score [1]: -0.0451
- SARS-CoV-2 infection rate [2]: 117% (inactive)

SMILES: Cc1cc(N)c2ccccc2[n+]1CCCCCCCCCC[n+]1c(C)cc(N)c2ccccc21 [dequalinium] (10 µM)
- morphology score [1]: 0.175
- SARS-CoV-2 infection rate [2]: 94% (inactive)

SMILES: CS(=O)(=O)CCNCc1ccc(-c2ccc3ncnc(Nc4ccc(OCc5cccc(F)c5)c(Cl)c4)c3c2)o1 [lapatinib] (10 µM)
- morphology score [1]: -0.279
- SARS-CoV-2 infection rate [2]: 111% (inactive)
